# Data from paper PMC4552634, “A New Set of Chemical Starting Points with Plasmodium falciparum Transmission-Blocking Potential for Antimalarial Drug Discovery” (PLoS ONE, 2015).
# Hit rate of the full screen: of about 13,000 compounds, about 3,200 (25%) showed an effect of 50% or more. Some of the results follow.
# System: P. falciparum stage V gametocytes
# Design: BacTiter-Glo ATP luminescence viability of purified stage V gametocytes in 384-well plates, per cent inhibition versus DMSO
# Details: 48 h, 5 µM; inhibitor
row,SMILES,% Inhibition
1,COc1ccc2c(NN=Cc3ccccc3Cl)cc(C)nc2c1 [TCMDC-142079],78.38%
2,COC(=O)c1ccc(CC(C)NCC(O)c2cccc(OC(F)(F)F)c2)cc1 (stereo not shown) [TCMDC-131487],26.86%
3,Cc1cc(-c2cccc(CNCc3ccccc3)c2)ccc1S(=O)(=O)NCCN1CCCC1 [TCMDC-132382],4%
4,c1cncc(CNc2ncc(-c3ccsc3)c(-c3nccs3)n2)c1 [TCMDC-125368],23.89%
5,CCn1ccc2c(N3CCCS3(=O)=O)cc(C(=O)N[C@@H](Cc3ccccc3)[C@H](O)CNC3CCCCC3)cc21 [TCMDC-135315],41.25%
6,Nc1nc(N)c2c(ccc3ccccc32)n1 [TCMDC-131942],19.03%
7,CC(=O)Nc1ccc(OCCCN(Cc2ccccc2C(F)(F)F)c2ccc(C(F)(F)F)c(C#N)c2)c(Cl)c1 [TCMDC-132785],61.05%
8,O=C(Cc1ccc[n+]([O-])c1)Nc1ccc(-c2cccc(-c3nc4cc(C(F)(F)F)ccc4[nH]3)c2)cc1 [TCMDC-136991],-49.92%
9,O=C(Nc1cccc(-c2ccc(CN3CCCC3)cc2)c1)c1ccc(F)cc1 [TCMDC-132636],-0.2818%
10,O=C(Nc1ccc(N2CCNCC2)cc1)c1ccn2ncc(-c3cccc(Cl)c3)c2n1 [TCMDC-132663],113.1%
11,NC(N)=NN=Cc1c2ccccc2c(Cl)c2c(Cl)cccc12 [TCMDC-137898],83.04%
12,CN1CCC(Oc2ccc(CN3CC[C@H](NC(=O)c4ccc(Cl)c(Cl)c4)C3)cc2Cl)C1 (stereo partly shown) [TCMDC-140276],27.21%
13,O=C(Nc1ccc(F)c(C(F)(F)F)c1)N[C@H]1CCN(CCCCCNC(=O)C2CC2c2ccc(Cl)c(Cl)c2)C1 (stereo partly shown) [TCMDC-136270],88.79%
14,CN(C)Cc1ccc(CN2CCN(CCOc3ccc(-c4ccc(Cl)cc4)cc3)CC2)o1 [TCMDC-138673],36.52%
15,CCN(CC)c1ccc(-c2nc3ncc(Cl)cc3[nH]2)cc1 [TCMDC-125094],7.94%
16,COc1cc(CCNc2nc(NCc3ccccc3-c3ccccc3)nc(N3CCC(N)CC3)n2)ccc1O [TCMDC-133443],10.19%
17,O=C(O)C(F)(F)F.c1ccc(CCNCc2ccc(-c3cccc(-c4nc5ccccc5[nH]4)c3)cc2)nc1 [TCMDC-132537],93.06%
18,CN(Cc1ccccc1)C1CCCN(c2cc(NC(=O)c3ccc(F)cc3)ccn2)C1 (stereo not shown) [TCMDC-135021],-22.03%
19,CCOc1c(CNCCCCCCNCc2ccc3ccccc3c2OCC)ccc2ccccc12 [TCMDC-137942],73.68%
20,CCCN(CCCN(CCCN(CCC)C(C)C)c1cc(C)nc(Nc2ccc(Cl)cc2)n1)C(C)C [TCMDC-138003],44.69%
21,COc1ccc(OC)c(-c2ccc(O)c(CNCC(C)c3ccccc3)c2)c1 (stereo not shown) [TCMDC-124647],7.623%
22,O=C(O[C@H]1CN[C@H](C#Cc2cc3ncnc(Nc4ccc5c(ccn5S(=O)(=O)c5cccs5)c4)c3s2)C1)N1CCOCC1 [TCMDC-134691],26.92%
23,NC(=O)c1sc(-n2cnc3ccccc32)cc1OCc1ccccc1[N+](=O)[O-] [TCMDC-134488],13.6%

row,SMILES,% Inhibition
1,Nc1nc(N)c2cc(Cc3ccccc3Cl)cnc2n1 [TCMDC-137918],-87.91%
2,CC1CCCCN1S(=O)(=O)c1ccc(NC(=O)c2cc(-c3ccccc3O)n[nH]2)cc1 (stereo not shown) [TCMDC-125855],-44.79%
3,Cc1cc(NN=Cc2ccc(F)cc2)c2cccc(C)c2n1 [TCMDC-142082],83.37%
4,COc1ccc(C2NCCc3c2[nH]c2ccccc32)cc1CN1CCN(c2ccc(F)cc2)CC1 (stereo not drawn) [TCMDC-124340],-3.324%
5,COc1c(C)[nH]c(C)c(-c2ccc(Oc3cccc(C(F)(F)F)c3)cc2)c1=O [TCMDC-135253],67.89%
6,COc1ccc(OC)c2c1CCN(CCN1CCC(C(=O)Nc3ccc(C(=O)Nc4ccc(Cl)cc4)cc3)CC1)C2 [TCMDC-138820],2.402%
7,CC(=O)Nc1nc(C(=O)Nc2ccc(-c3ccc(-c4nc5ccccc5[nH]4)cc3)cc2)cs1 [TCMDC-137128],-5.634%
8,CCC(C)C#Cc1c(C)nc(N)nc1N (stereo not shown) [TCMDC-137729],-55.19%
9,O=C(NCC1CCC(C(=O)NC2CCCc3ccccc32)CC1)c1ccc(O)c(-c2cccc([N+](=O)[O-])c2)c1 (stereo not shown) [TCMDC-140882],10.62%
10,CCCC(CNCc1cccc(OCC)c1)CNc1cc(=O)c2ccccc2[nH]1 (stereo not drawn) [TCMDC-139432],35.2%
11,CN1CCN(CCCN(Cc2ccc(-c3cccc(CNC4CCCC4)c3)cc2)C(=O)/C=C/c2ccccc2)CC1 [TCMDC-140547],114.1%
12,CCCCOC(=O)[C@H](CCC)NC(=O)c1ccc(NS(=O)(=O)c2ccc3nc(N)[nH]c(=O)c3c2)cc1 [TCMDC-137698],14.55%
13,COc1ccc(N2C(N)=NC(N)=NC2(C)C)cc1 [TCMDC-124269],-3.695%
14,O=C(Nc1cccc(Cl)c1Cl)N1CCc2cc3nccc(N4CCN5CCC[C@H]5C4)c3cc21 [TCMDC-140054],-5.668%
15,Fc1ccc2[nH]c3c(NCCN4CCCCC4)ncnc3c2c1 [TCMDC-123757],-41.7%
16,CCOc1ccc(C(=O)Nc2cc(Cl)ccc2O)cc1Cl [TCMDC-123684],-34.32%
17,O=S(=O)(NCCN1CCCC1)c1cccc(-c2ccc(CNCc3ccccc3)cc2)c1 [TCMDC-132240],108.6%
18,COc1ccc(Br)cc1/C=C/C(=O)Nc1cccc(C2CCCN(C)C2)c1 (stereo not shown) [TCMDC-133710],13.98%
19,COc1cc(Cc2cnc(N)nc2N)cc(OC)c1OCCCCCN1C(=O)c2ccccc2C1=O [TCMDC-138036],16.13%
20,Cc1ccc(C(=O)Nc2ccnc(N(C)C3CCN(Cc4cccc(O)c4)CC3)c2)cn1 [TCMDC-134967],-0.6383%
21,Cc1c(CNCCCNc2cc(=O)c3ccccc3[nH]2)sc(C(F)F)c1Br [TCMDC-141322],-67.17%
22,O=c1cc(NCCCNC2CCCc3c2ccc2ccccc32)[nH]c2ccccc12 (stereo not shown) [TCMDC-139366],0.6782%
23,O=C(NCCc1ccc(F)cc1)c1ccc(N2CCN(c3ccncc3)CC2)nc1 [TCMDC-134585],1.059%
